According to PubChem BioAssay (NCATS):
Where “and” joins values, the source holds several entries; their conditions need not be identical. Identical values can stand only once. Inconclusive results are not listed. Unmarked numbers belong to inactive results. Calls of active or inactive are those of the source. Calls follow the shape of the dose curve; as a rule, active = well fitted activation curve with a large enough effect; inconclusive = small, poorly fitted or top-dose-only effect; inactive = no such curve, though single readings can be large or run the other way.
Potency is read from the fitted curve at half-maximal effect.

What follows are molecules tested against Cellular tumor antigen p53 (Homo sapiens) (UniProt P04637) (assay: Primary qHTS for small molecule compounds that upregulate eGFP-tagged delta133p53alpha (in N-terminal) cells. (AID 2060322; also: nearly all actives have a fitted effect of over 75% in size;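 as to activation: series mostly up to about 56 µM; 0% = DMSO vehicle and 100% = reference activator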)). Details: NCI-H358 eGFP-delta133p53alpha fluorescence, 24 h; activation: stronger effect = higher value.
Chain of Cellular tumor antigen p53 (Homo sapiens) (P04637 whole entry, looked up): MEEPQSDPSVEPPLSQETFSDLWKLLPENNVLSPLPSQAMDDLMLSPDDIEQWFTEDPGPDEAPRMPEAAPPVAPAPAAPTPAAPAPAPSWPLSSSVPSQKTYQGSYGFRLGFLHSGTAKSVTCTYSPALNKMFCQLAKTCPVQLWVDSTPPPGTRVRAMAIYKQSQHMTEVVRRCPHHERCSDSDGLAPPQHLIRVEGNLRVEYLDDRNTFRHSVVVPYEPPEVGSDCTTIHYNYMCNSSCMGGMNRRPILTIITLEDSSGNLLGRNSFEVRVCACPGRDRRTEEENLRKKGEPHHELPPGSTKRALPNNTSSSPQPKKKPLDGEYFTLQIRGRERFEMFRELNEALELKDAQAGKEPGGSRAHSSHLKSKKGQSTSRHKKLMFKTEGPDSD
Method in brief: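 NCI-H358 cells pre-induced 24 h with 10 ng/ml doxycycline to express N-terminal eGFP-delta133p53alpha, then dosed 24 h at 37C without doxycycline; fixed, Hoechst-stained, GFP intensity by laser scanning cytometry, normalized to DMSO (0%) and 57.5 uM 5-azacytidine (100%).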
Work on `Cn1c(=O)c2[nH]c(Br)nc2n(C)c1=O` yielded an activation of -3.95%.
In the case of `CCCCCC(N)=O`, the activation is reported as -17.5%.
In the case of `O=C(/C=C/c1ccc(O)c(O)c1)O[C@@H]1C[C@@](OC(=O)/C=C/c2ccc(O)c(O)c2)(C(=O)O)C[C@@H](O)[C@@H]1O`, the activation is reported as 11.9%.
With `Cc1cccc(C)c1OCC(=O)N[C@@H](Cc1ccccc1)[C@@H](O)C[C@H](Cc1ccccc1)NC(=O)[C@H](C(C)C)N1CCCNC1=O` the activation was -5.4% and 28.8%.
Molecule `CN1CCCCC1CCN1c2ccccc2Sc2ccc(S(C)=O)cc21` (stereo not drawn) has an activation of -3.95%.
Work on `C=C[C@@]1(C)CC(=O)[C@]2(O)[C@@]3(C)[C@@H](O)CCC(C)(C)[C@@H]3[C@H](O)[C@H](OC(C)=O)[C@@]2(C)O1` yielded an activation of -2.51%.
With `O=C1CCCc2c(O)cccc21` the activation was -14.1%.
With `CO[C@@H]1C(N(C)C(=O)c2ccccc2)C[C@H]2O[C@]1(C)n1c3ccccc3c3c4c(c5c6ccccc6n2c5c31)C(=O)NC4=O` (stereo partly drawn) the Potency was 9.68 µM (active).
In the case of `CCCCc1cc2ccccc2c(OCCN(C)C)n1`, the activation is reported as -0.565%.
In the case of `CCCSS/C(CCO)=C(\C)N(C=O)Cc1cnc(C)nc1N`, the Potency is reported as 30.9 µM (active).
For `C[C@]12CCC(=O)C=C1C=C[C@@H]1[C@@H]2CC[C@@]2(C)[C@H]1CC[C@@]21CCC(=O)O1`, the activation was -33.3%.
Work on `Nc1ccc(C(=O)O)c(O)c1` yielded an activation of 20.9%.
With `COc1cc2c(cc1OC)C(C(C(=O)N(CCc1ccc(OC)c(OC)c1OC)CCc1ccc(OC)c(OC)c1OC)c1ccccc1)=NCC2` (stereo not drawn) the activation was 3.95%.
